In PubChem BioAssay AID1159580 (chemical genetic matrix, 2015):
About 2,000 (36%) of roughly 5,500 compounds were called active. About 18% were inconclusive and are not listed. The list shows a part of the results. A number with no mark means an inactive call. Cut-off read from the data, not from the text of the source: active = normalized growth mostly below about 0.91 (no sharp cut-off); inconclusive = no clear call, values can overlap the other calls; inactive = mostly above about 0.92.

Experiment: chemical genetic growth profiling, strain panel (AID 1159580);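 note: tested at 20 µM; growth read once vehicle control cultures reached saturation at 30 °C; 1 = growth at the plate median or of vehicle wells; lower values mean less growth of the strain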
Details: growth OD

Structure (SMILES): CC[C@@]1(O)C[C@H](O[C@H]2C[C@H](N(C)C)[C@H](O)[C@H](C)O2)c2c(cc3c(c2O)C(=O)c2c(O)cccc2C3=O)[C@H]1C(=O)OC
- normalized growth (S. cerevisiae deletion strains, locus YKL068W, active compounds read low): 0.965
- normalized growth (S. cerevisiae deletion strains, locus YKL085W, strain MDH1 (second series), active compounds read low): 0.914 (active)
- normalized growth (S. cerevisiae deletion strains, locus YKL085W, strain MDH1, active compounds read low): 0.914 (active)
- normalized growth (S. cerevisiae deletion strains, locus YKL160W, strain elf1, active compounds read low): 0.873 (active)
- normalized growth (S. cerevisiae deletion strains, locus YKL190W, strain CNB1, active compounds read low): 0.876 (active)
- normalized growth (S. cerevisiae deletion strains, locus YKR001C, strain vps1, active compounds read low): 0.639 (active)
- normalized growth (S. cerevisiae deletion strains, locus YKR026C, strain gcn3, active compounds read low): 0.945
- normalized growth (S. cerevisiae deletion strains, locus YKR091W, strain srl3, active compounds read low): 0.945
- normalized growth (S. cerevisiae deletion strains, locus YLL001W, strain dnm1, active compounds read low): 0.869 (active)
- normalized growth (S. cerevisiae deletion strains, locus YLL026W, active compounds read low): 0.908 (active)
- normalized growth (S. cerevisiae deletion strains, locus YLL041C, strain sdh2, active compounds read low): 0.944
- normalized growth (S. cerevisiae deletion strains, locus YLR027C, strain aat2, active compounds read low): 0.877 (active)
- normalized growth (S. cerevisiae deletion strains, locus YLR039C, strain RIC1, active compounds read low): 0.491 (active)
- normalized growth (S. cerevisiae deletion strains, locus YLR058C, strain SHM2, active compounds read low): 0.89 (active)
- normalized growth (S. cerevisiae deletion strains, locus YLR102C, strain apc9, active compounds read low): 0.901 (active)
- normalized growth (S. cerevisiae deletion strains, locus YLR113W, strain HOG1, active compounds read low): 1.02
- normalized growth (S. cerevisiae deletion strains, locus YLR221C, strain rsa3, active compounds read low): 0.855 (active)
- normalized growth (S. cerevisiae deletion strains, locus YLR258W, strain gsy2, active compounds read low): 0.929
- normalized growth (S. cerevisiae deletion strains, locus YLR262C, strain YPT6 (second series), active compounds read low): 0.649 (active)
- normalized growth (S. cerevisiae deletion strains, locus YLR262C, strain YPT6, active compounds read low): 0.462 (active)
- normalized growth (S. cerevisiae deletion strains, locus YLR268W, strain sec22, active compounds read low): 0.691 (active)
- normalized growth (S. cerevisiae deletion strains, locus YLR320W, strain mms22, active compounds read low): 0.245 (active)
- normalized growth (S. cerevisiae deletion strains, locus YLR330W, strain CHS5, active compounds read low): 0.873 (active)
- normalized growth (S. cerevisiae deletion strains, locus YLR342W, strain FKS1 (second series), active compounds read low): 0.769 (active)
- normalized growth (S. cerevisiae deletion strains, locus YLR342W, strain FKS1, active compounds read low): 0.862 (active)
- normalized growth (S. cerevisiae deletion strains, locus YLR357W, strain rsc2, active compounds read low): 0.939
- normalized growth (S. cerevisiae deletion strains, locus YLR370C, strain arc18, active compounds read low): 0.899 (active)
- normalized growth (S. cerevisiae deletion strains, locus YLR371W, strain rom2, active compounds read low): 0.846 (active)
- normalized growth (S. cerevisiae deletion strains, locus YLR384C, strain iki3, active compounds read low): 0.93
- normalized growth (S. cerevisiae deletion strains, locus YLR418C, strain cdc73, active compounds read low): 0.69 (active)
- normalized growth (S. cerevisiae deletion strains, locus YML016C, strain PPZ1, active compounds read low): 0.929
- normalized growth (S. cerevisiae deletion strains, locus YML032C, strain rad52, active compounds read low): 0.241 (active)
- normalized growth (S. cerevisiae deletion strains, locus YML120C, strain ndi1, active compounds read low): 0.912 (active)
- normalized growth (S. cerevisiae deletion strains, locus YML124C, strain tub3, active compounds read low): 0.9 (active)
- normalized growth (S. cerevisiae deletion strains, locus YMR058W, strain fet3, active compounds read low): 0.818 (active)
- normalized growth (S. cerevisiae deletion strains, locus YMR078C, strain ctf18, active compounds read low): 0.724 (active)
- normalized growth (S. cerevisiae deletion strains, locus YMR125W, strain sto1, active compounds read low): 1.05
- normalized growth (S. cerevisiae deletion strains, locus YMR129W, active compounds read low): 0.921 (active)
- normalized growth (S. cerevisiae deletion strains, locus YMR205C, strain PFK2, active compounds read low): 0.779 (active)
- normalized growth (S. cerevisiae deletion strains, locus YMR223W, strain ubp8, active compounds read low): 0.838 (active)
- normalized growth (S. cerevisiae deletion strains, locus YMR231W, strain pep5, active compounds read low): 0.918 (active)
- normalized growth (S. cerevisiae deletion strains, locus YMR263W, strain SAP30, active compounds read low): 0.92
- normalized growth (S. cerevisiae deletion strains, locus YMR307W, strain GAS1, active compounds read low): 0.601
- normalized growth (S. cerevisiae deletion strains, locus YNL067W, strain RPL9B, active compounds read low): 0.824 (active)
- normalized growth (S. cerevisiae deletion strains, locus YNL071W, strain lat1, active compounds read low): 0.815 (active)
- normalized growth (S. cerevisiae deletion strains, locus YNL153C, strain GIM3, active compounds read low): 0.94
- normalized growth (S. cerevisiae deletion strains, locus YNL183C, strain NPR1, active compounds read low): 0.926
- normalized growth (S. cerevisiae deletion strains, locus YNL209W, strain ssb2, active compounds read low): 0.871 (active)
- normalized growth (S. cerevisiae deletion strains, locus YNL233W, strain BNI4, active compounds read low): 0.861 (active)
- normalized growth (S. cerevisiae deletion strains, locus YNL248C, strain rpa49, active compounds read low): 0.309 (active)
- normalized growth (S. cerevisiae deletion strains, locus YNL250W, strain rad50, active compounds read low): 0.559 (active)
- normalized growth (S. cerevisiae deletion strains, locus YNL271C, strain bni1, active compounds read low): 0.916 (active)
- normalized growth (S. cerevisiae deletion strains, locus YNL298W, strain CLA4, active compounds read low): 0.898 (active)
- normalized growth (S. cerevisiae deletion strains, locus YNL307C, strain MCK1, active compounds read low): 0.864 (active)
- normalized growth (S. cerevisiae deletion strains, locus YNL322C, strain KRE1 (second series), active compounds read low): 0.922
- normalized growth (S. cerevisiae deletion strains, locus YNL322C, strain KRE1, active compounds read low): 0.893 (active)
- normalized growth (S. cerevisiae deletion strains, locus YNR049C, strain mso1, active compounds read low): 0.946
- normalized growth (S. cerevisiae deletion strains, locus YNR052C, strain pop2, active compounds read low): 0.65 (active)
- normalized growth (S. cerevisiae deletion strains, locus YOL006C, strain TOP1, active compounds read low): 0.198 (active)
- normalized growth (S. cerevisiae deletion strains, locus YOL012C, strain htz1): 0.351
- normalized growth (S. cerevisiae deletion strains, locus YOL147C, strain pex11, active compounds read low): 0.837 (active)
- normalized growth (S. cerevisiae deletion strains, locus YOR001W, strain rrp6, active compounds read low): 0.934
- normalized growth (S. cerevisiae deletion strains, locus YOR061W, strain CKA2, active compounds read low): 0.89
- normalized growth (S. cerevisiae deletion strains, locus YOR069W, strain VPS5, active compounds read low): 0.895 (active)
- normalized growth (S. cerevisiae deletion strains, locus YOR070C, strain gyp1, active compounds read low): 0.898 (active)
- normalized growth (S. cerevisiae deletion strains, locus YOR080W, strain dia2, active compounds read low): 0.97
- normalized growth (S. cerevisiae deletion strains, locus YOR083W, strain WHI5, active compounds read low): 0.81 (active)
- normalized growth (S. cerevisiae deletion strains, locus YOR106W, strain vam3, active compounds read low): 0.672 (active)
- normalized growth (S. cerevisiae deletion strains, locus YOR136W, strain idh2, active compounds read low): 0.894 (active)
- normalized growth (S. cerevisiae deletion strains, locus YOR144C, strain elg1, active compounds read low): 0.857 (active)
- normalized growth (S. cerevisiae deletion strains, locus YOR184W, strain ser1, active compounds read low): 0.591 (active)
- normalized growth (S. cerevisiae deletion strains, locus YOR231W, strain MKK1, active compounds read low): 0.994
- normalized growth (S. cerevisiae deletion strains, locus YOR265W, strain rbl2, active compounds read low): 0.917 (active)
- normalized growth (S. cerevisiae deletion strains, locus YOR270C, strain vph1, active compounds read low): 0.39 (active)
- normalized growth (S. cerevisiae deletion strains, locus YOR290C, strain snf2, active compounds read low): 0.932
- normalized growth (S. cerevisiae deletion strains, locus YOR316C, strain cot1, active compounds read low): 0.915 (active)
- normalized growth (S. cerevisiae deletion strains, locus YPL051W, strain arl3, active compounds read low): 0.785 (active)
- normalized growth (S. cerevisiae deletion strains, locus YPL055C, strain LGE1, active compounds read low): 0.744 (active)
- normalized growth (S. cerevisiae deletion strains, locus YPL078C, strain atp4, active compounds read low): 0.961
- normalized growth (S. cerevisiae deletion strains, locus YPL106C, strain sse1, active compounds read low): 1.04
- normalized growth (S. cerevisiae deletion strains, locus YPL240C, strain hsp82, active compounds read low): 0.92 (active)
- normalized growth (S. cerevisiae deletion strains, locus YPL241C, strain CIN2, active compounds read low): 0.929 (active)
- normalized growth (S. cerevisiae deletion strains, locus YPL256C, strain CLN2, active compounds read low): 0.963
- normalized growth (S. cerevisiae deletion strains, locus YPR119W, strain clb2, active compounds read low): 0.901 (active)
- normalized growth (S. cerevisiae deletion strains, locus YPR141C, strain kar3, active compounds read low): 0.935
- normalized growth (S. cerevisiae deletion strains, locus YPR163C, strain tif3, active compounds read low): 0.783 (active)
- normalized growth (S. cerevisiae deletion strains, locus YPR167C, strain met16, active compounds read low): 0.882 (active)
- normalized growth (S. cerevisiae deletion strains, strain wtn01, active compounds read low): 0.759 (active)
- normalized growth (S. cerevisiae strains, strain wild type, active compounds read low): 0.841 (active)
